# Measured values from the supplement of paper PMC12067926.
# Test system: Prolinoborus 1 (Prolinoborus fasciculus)
# Experiment: relative growth (AUC of 72 h growth curve relative to DMSO control, dAUC) (ratio); higher = more growth (less inhibition), active = hit call of the paper
# Conditions: 20 µM;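 active = growth AUC significantly below the DMSO wells by Dunnett test; inactive = the rest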
# Summary of the method: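 Isolates from Icelandic stream sediments and Silwood Park soil, along with whole sediment communities, were grown in Luria–Bertani medium to carrying capacity and diluted 1:100 into 96-well plates with each chemical at 20 µM (1% DMSO). A600 was measured hourly for 72 h, and values were averaged over three biological replicates. Relative growth (dAUC) is the spline-integrated growth-curve area over the mean of the DMSO controls.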
row,SMILES,relative growth
1,CCCSP(=O)(OCC)Oc1ccc(Br)cc1Cl (configuration not stated),1.01 (inactive)
2,CC1(C(=O)Nc2ccc(O)c(Cl)c2Cl)CCCCC1,0.938 (inactive)
3,C[N+](C)(C)CCCl,0.959 (inactive)
4,CCc1cnc(C2=NC(C)(C(C)C)C(=O)N2)c(C(=O)O)c1 (configuration not stated),0.973 (inactive)
5,CC[C@H](C)[C@H]1O[C@]2(C=C[C@@H]1C)C[C@@H]1C[C@@H](C/C=C(\C)[C@@H](O[C@H]3C[C@H](OC)[C@@H](O[C@H]4C[C@H](OC)[C@@H](O)[C@H](C)O4)[C@H](C)O3)[C@@H](C)/C=C/C=C3\CO[C@@H]4[C@H](O)C(C)=C[C@@H](C(=O)O1)[C@]34O)O2.CO[C@H]1C[C@H](O[C@H]2[C@H](C)O[C@@H](O[C@@H]3/C(C)=C/C[C@@H]4C[C@@H](C[C@]5(C=C[C@H](C)[C@@H](C(C)C)O5)O4)OC(=O)[C@@H]4C=C(C)[C@@H](O)[C@H]5OC/C(=C\C=C\[C@@H]3C)[C@]54O)C[C@@H]2OC)O[C@@H](C)[C@@H]1O,0.894 (inactive)
6,CCCCC(C#N)(Cn1cncn1)c1ccc(Cl)cc1 (configuration not stated),0.947 (inactive)
7,Clc1ccc(C(c2ccc(Cl)cc2)C(Cl)(Cl)Cl)cc1,1.08 (inactive)
8,CCC(C)(C)C(=O)OC1=C(c2ccc(Cl)cc2Cl)C(=O)OC12CCCCC2,0.952 (inactive)
9,O=C1c2ccccc2C(=O)N1SC(Cl)(Cl)Cl,1.04 (inactive)
10,Cc1nnc(-c2ccccc2)c(=O)n1N,0.97 (inactive)
11,N#Cc1c(Cl)c(Cl)c(Cl)c(C#N)c1Cl,1.04 (inactive)
12,CC(C)N(C)S(=O)(=O)NC(=O)c1cc(-n2c(=O)cc(C(F)(F)F)n(C)c2=O)c(F)cc1Cl,0.979 (inactive)
13,COC(=O)N(C(=O)N1CO[C@@]2(C(=O)OC)Cc3cc(Cl)ccc3C2=N1)c1ccc(OC(F)(F)F)cc1,1 (inactive)
14,CN1COCN(Cc2cnc(Cl)s2)/C1=N\[N+](=O)[O-],0.974 (inactive)
15,CCCN(CCC)C(=O)SCc1ccccc1,1.01 (inactive)
16,OC(Cn1cncn1)(c1ccc(F)cc1)c1ccccc1F (configuration not stated),0.985 (inactive)
17,CC(C1CC1)C(O)(Cn1cncn1)c1ccc(Cl)cc1 (configuration not stated),0.901 (inactive)
18,COC(=O)c1ccccc1S(=O)(=O)NC(=O)Nc1nc(C)nc(OC)n1,1.03 (inactive)
19,CN(C)C(CSS(=O)(=O)O)CSS(=O)(=O)O,0.961 (inactive)

row,SMILES,relative growth
1,CNC(=O)c1cc(Cl)cc(C)c1NC(=O)c1cc(Br)nn1-c1ncccc1Cl,0.997 (inactive)
2,CO/C=C(/C(=O)OC)c1ccccc1Oc1cc(Oc2ccccc2C#N)ncn1,0.973 (inactive)
3,O=C(NC(=O)c1c(F)cccc1F)Nc1ccc(OC(F)(F)C(F)OC(F)(F)F)c(Cl)c1 (configuration not stated),0.988 (inactive)
4,N#Cc1cc(Br)c(O)c(Br)c1,0.996 (inactive)
5,CCOCN(C(=O)CCl)c1c(C)cccc1CC,1.2
6,CC1(C)[C@H](/C=C(\Cl)C(F)(F)F)[C@@H]1C(=O)OC(C#N)c1cccc(Oc2ccccc2)c1 (some centres not stated),0.983 (inactive)
7,C#CCOc1ccc(CCNC(=O)C(OCC#C)c2ccc(Cl)cc2)cc1OC (configuration not stated),0.958 (inactive)
8,O=[N+]([O-])/N=C1\NCCN1Cc1ccc(Cl)nc1,0.987 (inactive)
9,Fc1ccc(Oc2ccnc3cc(Cl)cc(Cl)c23)cc1,1.03 (inactive)
10,CC(Oc1ccc(Oc2ncc(C(F)(F)F)cc2Cl)cc1)C(=O)O (configuration not stated),0.983 (inactive)
11,O=C(O)CNCP(=O)(O)O,0.991 (inactive)
12,C[N+]1(C)CCCCC1,0.974 (inactive)
13,Oc1ccc(Cl)cc1Cc1cc(Cl)ccc1O,0.0645 (active)
14,CCOP(=S)(OCC)Oc1cc(C)nc(C(C)C)n1,0.91 (inactive)
15,CC(C)N(C(=O)COc1nnc(C(F)(F)F)s1)c1ccc(F)cc1,0.963 (inactive)
16,CCCC1COC(Cn2cncn2)(c2ccc(Cl)cc2Cl)O1 (configuration not stated),0.954 (inactive)
17,Nc1c([N+](=O)[O-])ccc(Oc2ccccc2)c1Cl,0.962 (inactive)
18,COC(=O)N(OC)c1ccccc1COc1ccn(-c2ccc(Cl)cc2)n1,1.01 (inactive)
